In ChEMBL document CHEMBL3433997, “St. Jude Leishmania screening dataset” (2016) one finds inhibition data, which are given here for 13 compounds.

One may read the inhibition as the drop in the measured response relative to a control, in per cent.

Each structure is given as a SMILES string.

What all share (assay type): functional
Assay [1] has as its target Solute carrier family 2, facilitated glucose transporter member 1 (Homo sapiens) (UniProt P11166). As to the kind of experiment: ST_JUDE_LEISH: Cytotoxicity at 2uM final concentration against transgenic Leishmania Mexicana promastigotes LmGLUT1 that are glucose transport deficient and complemented with the human glucose transporter GLUT1. Activity is measured by DNA content using SYBR green in vitro.

For assay [2], the target named is Hexose transporter 1 (Plasmodium falciparum) (UniProt O97467). As to the kind of experiment: ST_JUDE_LEISH: Cytotoxicity at 2uM final concentration against transgenic Leishmania Mexicana promastigotes LmPfHT that are glucose transport deficient and complemented with the Plasmodium falciparum hexose transporter. Activity is measured by DNA content using SYBR green in vitro.

Assay [3] addresses Glucose transporter (Leishmania mexicana) (UniProt O61059). As to the kind of experiment: ST_JUDE_LEISH: Cytotoxicity at 2uM final concentration against transgenic Leishmania Mexicana promastigotes LmGT2 that are glucose transport deficient and complemented with the L. Mexicana glucose transporter 2. Activity is measured by DNA content using SYBR green in vitro.

Chain of Solute carrier family 2, facilitated glucose transporter member 1 (Homo sapiens) (P11166 whole entry): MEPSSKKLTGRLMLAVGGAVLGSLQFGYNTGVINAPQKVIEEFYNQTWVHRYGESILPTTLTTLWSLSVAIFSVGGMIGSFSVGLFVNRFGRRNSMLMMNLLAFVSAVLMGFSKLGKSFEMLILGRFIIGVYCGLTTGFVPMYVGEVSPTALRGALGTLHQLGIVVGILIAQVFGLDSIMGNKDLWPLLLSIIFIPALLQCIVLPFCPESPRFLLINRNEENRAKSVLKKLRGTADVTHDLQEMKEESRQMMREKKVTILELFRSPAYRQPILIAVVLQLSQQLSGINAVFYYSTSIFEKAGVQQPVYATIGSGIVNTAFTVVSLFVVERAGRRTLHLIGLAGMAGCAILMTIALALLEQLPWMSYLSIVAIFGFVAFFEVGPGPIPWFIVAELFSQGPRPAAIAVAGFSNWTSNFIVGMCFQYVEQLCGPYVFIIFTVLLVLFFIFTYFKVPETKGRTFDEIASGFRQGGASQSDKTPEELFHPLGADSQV

Regarding `COc1cccc(CNC(=O)NC2CCN(c3ccnc(Nc4cc(OC)c(OC)c(OC)c4)n3)C2)c1` (centres undefined), the figures for the inhibition in assay [1], in assay [2] and in assay [3] were 2.39%, 1.6% and 2.88%, respectively.

With `O=S(=O)(Nc1cc2c(cc1OCCCN1CCCCC1)CCNCC2)c1ccc(-c2ccc(Cl)cc2)cc1`, the inhibition is 1.29% in assay [1], -0.13% in assay [2] and -0.37% in assay [3].

With `COc1ccc(CNCc2ccc(F)cc2)cc1-c1ccc(S(=O)(=O)NCCN2CCCC2)cc1`, the inhibition in assay [1] was found to be 7.44%; in assay [2] it was 6.73%; in assay [3], 5.24%.

For `CN(C)CCCSc1ccccc1NC(=O)C=Cc1ccccc1`, the inhibition was found to be 5.73% in assay [1], 7.21% in assay [2] and 6.85% in assay [3].

Turning to `CC(=O)Nc1ccc(CN2CCC(CNC(=O)c3cc(-c4cccc(C(F)(F)F)c4)cs3)C2)cc1` (centres undefined), the inhibition in assay [1] is -0.71%; in assay [2], 0.04%; in assay [3], -5.57%.

For `CSc1ccc(NC(=O)Nc2cc(C)nc3ccccc23)cc1`, the inhibition turned out to be 10.3% in assay [1], 10.8% in assay [2] and 10.3% in assay [3].

Consider `CC1CCc2sc(-c3nnc(SC(C)C(=O)NC4CC4)o3)cc2C1` (centres undefined), for which the inhibition in assay [1] is -0.92%; in assay [2] it was 1.65%; in assay [3], 1.25%.

`COc1ccc(CCN(C)CCc2ccc(NC(=O)c3cccc4c(=O)c5ccccc5sc34)cc2)cc1`: the inhibition in assay [1] was 2.21%; in assay [2], -0.35%; in assay [3] it was 0.2%.

Take `O=C(CNC1CCCCC1)Nc1cccc(C(=O)Nc2cccc(C(F)(F)F)c2)c1`: the inhibition was -1.07% in assay [1], -0.66% in assay [2] and -1.14% in assay [3].

With `CC(C)C[C@H](Nc1ccnc(NCC2CCCCC2)n1)C(=O)Nc1ccccc1`, the figures for the inhibition in assay [1], in assay [2] and in assay [3] were 3.81%, 3.97% and 3.2%, respectively.

On to `COc1ccc2c(c1CCNCCCCNCCc1c(OC)ccc3c1CCCC3)CCCC2`, for which the inhibition in assay [1] was 47.3%; in assay [2] it was 61.4%; in assay [3], 52.9%.

For the compound `CCOc1cc[nH]c(=O)n1`, the inhibition in assay [1] was -0.65%; in assay [2] it was 2.36%; in assay [3] it was -0.68%.

As for `COc1ccc(Cn2c(Nc3cccc(C(F)(F)F)c3)nc3cc(C(=O)NCCN4CCCC4)cnc32)cc1Cl`, the inhibition came out at 13.2% in assay [1], 12.9% in assay [2] and 15.6% in assay [3].
